These results are taken from article PMC4336329 (PLoS ONE, 2015).

The structures appear in SMILES notation. About 14,000 (4.5%) of roughly 310,000 compounds showed an effect of 50% or more. Effects have a minus sign here. This excerpt belongs to a sample that is enriched for strong results.
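Note: peak tail current of the secondary pulse compared with the same well before compound.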

Chain of human ether-à-go-go-related gene (hERG) potassium channel (Q12809 whole entry, looked up): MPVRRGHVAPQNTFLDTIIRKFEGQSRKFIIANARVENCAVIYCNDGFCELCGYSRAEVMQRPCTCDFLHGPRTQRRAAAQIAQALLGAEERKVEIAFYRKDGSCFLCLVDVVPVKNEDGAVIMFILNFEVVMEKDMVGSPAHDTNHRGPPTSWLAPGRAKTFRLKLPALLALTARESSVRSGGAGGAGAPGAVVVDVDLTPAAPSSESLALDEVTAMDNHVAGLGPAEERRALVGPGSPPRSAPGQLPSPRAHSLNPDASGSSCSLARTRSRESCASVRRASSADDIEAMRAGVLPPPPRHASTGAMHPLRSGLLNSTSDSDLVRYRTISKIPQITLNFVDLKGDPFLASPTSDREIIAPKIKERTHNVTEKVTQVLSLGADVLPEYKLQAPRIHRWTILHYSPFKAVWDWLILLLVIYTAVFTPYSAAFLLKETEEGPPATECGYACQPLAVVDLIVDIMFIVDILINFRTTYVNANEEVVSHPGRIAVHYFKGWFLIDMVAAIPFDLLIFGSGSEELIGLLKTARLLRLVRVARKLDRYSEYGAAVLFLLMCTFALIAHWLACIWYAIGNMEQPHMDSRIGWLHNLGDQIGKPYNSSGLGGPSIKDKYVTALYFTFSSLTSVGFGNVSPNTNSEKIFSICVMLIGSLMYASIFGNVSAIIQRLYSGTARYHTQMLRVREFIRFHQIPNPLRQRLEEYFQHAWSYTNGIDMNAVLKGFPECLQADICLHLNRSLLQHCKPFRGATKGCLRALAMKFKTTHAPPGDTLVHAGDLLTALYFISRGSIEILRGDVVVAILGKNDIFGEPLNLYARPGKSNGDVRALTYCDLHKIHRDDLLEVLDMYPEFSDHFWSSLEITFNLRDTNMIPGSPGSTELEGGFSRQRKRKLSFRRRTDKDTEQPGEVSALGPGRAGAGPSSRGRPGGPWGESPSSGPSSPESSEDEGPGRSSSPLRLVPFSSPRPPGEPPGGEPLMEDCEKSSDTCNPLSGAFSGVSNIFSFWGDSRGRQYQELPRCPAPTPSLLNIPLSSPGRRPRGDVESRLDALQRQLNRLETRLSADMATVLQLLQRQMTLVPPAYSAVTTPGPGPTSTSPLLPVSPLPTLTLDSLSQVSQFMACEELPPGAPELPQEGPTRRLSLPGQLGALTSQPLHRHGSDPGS

The experiment has as its target human ether-à-go-go-related gene (hERG) potassium channel (human, UniProt Q12809). Description: primary screen, population patch clamp on CHO cells stably expressing hERG; higher = less effect of the substance.
For the compound `N#CCCn1cc(C(=O)Nc2ccc(F)cc2)c(-c2ccccc2)n1`, the “hERG current change (%, negative = inhibition) at 10uM” value is reported as -15.2%.
For `CCOC(=O)C(CC)Sc1ncnc2nc[nH]c12` (stereo not shown), the “hERG current change (%, negative = inhibition) at 10uM” value was -12.4%.
For the compound `CN(CC(=O)NC(=O)NCc1ccco1)Cc1nc2ccccc2c(=O)[nH]1`, the “hERG current change (%, negative = inhibition) at 10uM” value is given as -3.41%.
For the compound `O=C(CNc1ccccc1)Nc1ccc(F)cc1`, the “hERG current change (%, negative = inhibition) at 10uM” value was 3.4%.
In the case of `COc1ccc(NC(=O)COC(=O)CCNS(=O)(=O)c2ccc(Cl)cc2)cc1`, the “hERG current change (%, negative = inhibition) at 10uM” value is -23.2%.
`O=C(Nc1ccc(C(F)(F)F)cc1)C1CCN(c2cnccn2)CC1`: the “hERG current change (%, negative = inhibition) at 10uM” value is -12.5%.
For the compound `CCCSc1nc2c(c(=O)[nH]c(=O)n2C)n1C`, the “hERG current change (%, negative = inhibition) at 10uM” value was 2.58%.
As for `CCCC(C)NC(=O)C1CC(=O)N(CCc2ccc(F)cc2)C1` (stereo not shown), the “hERG current change (%, negative = inhibition) at 10uM” value is 9.07%.
For the compound `COc1cc(C(C)=O)ccc1OCC(O)Cn1nc(C)c(Br)c1C` (stereo not shown), the “hERG current change (%, negative = inhibition) at 10uM” value amounted to -7%.
Regarding `CCc1ccc2[nH]c(=O)c(CN(CCCN3CCOCC3)C(=O)Nc3ccc(F)cc3)cc2c1`, the “hERG current change (%, negative = inhibition) at 10uM” value is listed as -68.1%.
`CCn1c(CNC(=O)C2CCCCC2)cc2cc(C)ccc21`: the “hERG current change (%, negative = inhibition) at 10uM” value is reported as 28%.
As to `CC(Oc1ccc2c(-c3ccccc3)cc(=O)oc2c1)C(=O)N1CCC[C@@H]1C(N)=O` (stereo partly shown), the “hERG current change (%, negative = inhibition) at 10uM” value was determined as 1.14%.
As for `Clc1cccc(CN2CCCCCC2)c1`, the figure is 12.3%; as for `O=C(N/C(=C\c1ccccc1)C(=O)N1CCOCC1)c1cccc(Br)c1`, 18.8%.
With `COc1cc2c(cc1OC)CN(CC(=O)NC(=O)NC1CCCCC1)CC2`, the “hERG current change (%, negative = inhibition) at 10uM” value is recorded as 3.28%.
With `O=C(c1cc(C2CC2)nn1-c1ccccc1)N1CCN(Cc2ccc(Cl)cc2)CC1` the figure was -32.1%; with `COc1ccc(C(CCN)c2ccc3c(c2)OCO3)cc1` (stereo not shown), 1.93%; with `COc1ccc(C2(c3ccc(OC)cc3)NC(=O)N(CC(=O)Nc3ccc(OC)c(OC)c3)C2=O)cc1`, -2.49%.
With `CC(C)CNc1nc(NC(C)(C)C)nc(Oc2ccc(=O)[nH]n2)n1`, the “hERG current change (%, negative = inhibition) at 10uM” value was 9.66%.
As for `CCN(CC)S(=O)(=O)c1ccc(C(=O)NCc2cccs2)cc1`, the figure is -20.7%; as for `CCn1c(COc2ccc(=O)n(-c3ccccc3)n2)nnc1SCc1ccccc1C`, -65.4%; as for `CN1c2ccccc2Oc2nnc(Cl)cc21`, -5.87%.
As to `NNC(=O)CC12CC3CC(C1)CC(n1ncnn1)(C3)C2`, the “hERG current change (%, negative = inhibition) at 10uM” value is -15.1%.
With `Cn1c(SCC(=O)NCCN2C(=O)CSC2=O)nc2ccccc2c1=O`, the “hERG current change (%, negative = inhibition) at 10uM” value was -2.05%.
With `COc1ccc(CC(=O)NNC(=O)CCC(=O)Nc2cc(C)ccc2C)cc1` the figure was 10.4%.
With `O=C(Cn1nnc(-c2ccccc2F)n1)OCC(=O)c1ccccc1` the figure was 10.9%; with `CCC1=Nc2cc(C(=O)NCCN3CCCC3)ccc2Sc2ccccc21`, -52.1%; with `CCOC(=O)c1sc(-c2ccccc2)cc1NC(=O)CSc1nnnn1C`, -1.13%.
Take `COc1ccc(OCC(O)Cn2ccnc2C)cc1` (stereo not shown): the “hERG current change (%, negative = inhibition) at 10uM” value is 5.09%.
Turning to `CC(C)NC(=O)COc1coc(CN2CCN(Cc3ccccc3)CC2)cc1=O`, the “hERG current change (%, negative = inhibition) at 10uM” value is 11.9%.
On to `Oc1ccc(CN2CCN(Cc3ccccc3)CC2)c2cccnc12`, for which the “hERG current change (%, negative = inhibition) at 10uM” value amounted to -13.9%.
Take `CCOC(=O)C1(CCOc2ccccc2)CCN(Cc2ccc(C#CCCO)cc2)CC1`: the “hERG current change (%, negative = inhibition) at 10uM” value was -53.3%.
With `COc1ccc(Nc2nc(N)nc(CSC(=S)N3CCN(C)CC3)n2)cc1`, the “hERG current change (%, negative = inhibition) at 10uM” value is -12.5%.
For the compound `O=C(N/N=C\c1ccc(O)c([N+](=O)[O-])c1)C1COc2ccccc2O1` (stereo not shown), the “hERG current change (%, negative = inhibition) at 10uM” value is -4.56%.
For the compound `Cc1c(N2C(=O)/C(=C\C3CC=CCC3)SC2=S)c(=O)n(-c2ccccc2)n1C` (stereo not shown), the “hERG current change (%, negative = inhibition) at 10uM” value is listed as -6.68%.
For `O=C(c1ccco1)N1CCN(c2ccc(N3CCCCC3)nn2)CC1`, the “hERG current change (%, negative = inhibition) at 10uM” value is reported as -44.8%.
`O=[N+]([O-])c1ccc2c(c1)C(c1ccccc1)=NCCN2`: the “hERG current change (%, negative = inhibition) at 10uM” value was -69.1%.
With `CCOC(=O)c1sc(=N)n(-c2ccc(OC)cc2)c1C` the figure was -4.06%; with `Cc1cc(Br)ccc1OCCOCCN1CCCC1.O=C(O)C(=O)O`, -60.7%; with `Cl.c1ccc(Cn2nnnc2CN2CCCC2)cc1`, 2.31%.
On to `COc1cc(CN2CCCC(C(=O)N3CCc4ccccc4C3)C2)cc(OC)c1OC` (stereo not shown), for which the “hERG current change (%, negative = inhibition) at 10uM” value is on record as -62%.
Turning to `Cc1ccc(-n2c(O)c(C=NCc3ccccn3)c3ccccc3c2=O)cc1C`, the “hERG current change (%, negative = inhibition) at 10uM” value was -11.5%.
As for `CCOC(=O)c1c(N/N=C/c2ccncc2)n[nH]c1C`, the figure is -10.9%.
